Mcl1-Bid inh = Mcl-1/Bid interaction inhibition. 220,000 compounds, 0.97% hits. inhibition, % at 21.7 µM. TR-FRET Mcl-1/Bid-Dy647 peptide binding, 1536-well. Q07820;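 active = compounds that cut the binding signal by more than half at the single screening dose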;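 note: His-tagged Mcl-1 with europium anti-His antibody binding Bid BH3 peptide; 0% = Mcl-1 plus peptide wells and 100% = peptide-only wells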
Target sequence (Q07820 whole entry, looked up): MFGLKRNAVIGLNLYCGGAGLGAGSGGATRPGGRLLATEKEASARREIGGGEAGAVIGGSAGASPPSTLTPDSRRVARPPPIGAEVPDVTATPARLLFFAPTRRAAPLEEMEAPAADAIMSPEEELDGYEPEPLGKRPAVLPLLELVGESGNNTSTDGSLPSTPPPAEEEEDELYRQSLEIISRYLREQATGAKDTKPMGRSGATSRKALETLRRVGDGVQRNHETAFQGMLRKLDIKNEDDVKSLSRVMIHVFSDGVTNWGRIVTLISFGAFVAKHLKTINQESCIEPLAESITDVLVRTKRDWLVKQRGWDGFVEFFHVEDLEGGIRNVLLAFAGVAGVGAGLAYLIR
eIF4E-4G inh = blocks eIF4E binding to eIF4G; P63073+Q04637; TR-FRET eIF4E-eIF4GI(517-606) binding, 2 h; inhibition, % at 21.7 µM; 220,000 compounds, 0.37% hits; AID 782;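 active = inhibition above about 30%, limit read from the data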;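 note: 0% = full FRET control wells and 100% = background wells lacking eIF4GI fragment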
Mcl1 Noxa PPI = Mcl-1/Noxa interaction inhibition; Q07820; TR-FRET Mcl-1/Noxa peptide binding, 2 h; inhibition, % at 21.7 µM; 220,000 compounds, 1.5% hits;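 active = compounds that cut the protein-peptide binding signal by more than 50% relative to plate controls in a single-dose test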;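 note: His-tagged Mcl-1 with rhodamine Noxa BH3 peptide and terbium anti-His antibody; 0% = Mcl-1 plus Noxa peptide wells and 100% = peptide-only wells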
Pf gamet viab = inhibitors of late stage P. falciparum gametocyte viability | 150,000 compounds, 0.065% hits | inhibition, % at 10.9 µM | AID 743093 | P. falciparum stage V gametocytes, ATP luminescence, 24 h;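 active = inhibition above the mean plus 3 SD of compounds within the control limits, set per campaign, cut at about 38% in these data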;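 note: 0% = DMSO wells and 100% = medium only without gametocytes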
14-3-3 Bad inh = disrupts binding of bovine 14-3-3 zeta to phospho-Bad peptide | 220,000 compounds, 0.71% hits | inhibition, % at 21.7 µM | P63103 | TR-FRET 14-3-3zeta/Dy647-pBad peptide displacement, 1 h;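 active = inhibition above about 70%, limit read from the data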;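 note: 0% = full 14-3-3 plus peptide FRET controls and 100% = background without 14-3-3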
Target sequence (P63103 whole entry, looked up): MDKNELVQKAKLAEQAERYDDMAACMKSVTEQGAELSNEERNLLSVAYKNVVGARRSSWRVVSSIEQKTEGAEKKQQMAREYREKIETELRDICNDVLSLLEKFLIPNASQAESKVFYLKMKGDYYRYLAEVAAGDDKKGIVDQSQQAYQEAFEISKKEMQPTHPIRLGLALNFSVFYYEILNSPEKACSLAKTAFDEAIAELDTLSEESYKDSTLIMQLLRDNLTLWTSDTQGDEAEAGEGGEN
Bim-Mcl-1 = human Bim-Mcl-1 interaction inhibition; Q07820; Bead-based flow cytometry, Bim peptide-Mcl-1 binding; inhibition, % at 10 µM; 190,000 compounds, 0.1% hits; in the data active = inhibition above about 40%;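 note: 0% = no compound tracer wells and 100% = peptide blocker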
Active calls of the source: *; nt = not tested or not shown; + = active, no number; [ ] = another dose, or the depositor's remark. Shown are actives, neighbours in structure and some others; about 2.7% of the full set was active somewhere.

SMILES	Mcl1-Bid inh	eIF4E-4G inh	Mcl1 Noxa PPI	Pf gamet viab	14-3-3 Bad inh	Bim-Mcl-1
CC(C)N(C(=O)c1sc2cc([N+](=O)[O-])ccc2c1Cl)C(C)C	97*	9	8	-13	-8	-2
CC1CCCCC1NC1=NCCCS1 (configuration not stated)	-9	3	10	nt	-8	0
Oc1ccc(N=Nc2cccc(Cl)c2)cc1C=Nc1ccc(N2CCOCC2)cc1	56*	1	86*	9	16	0
Oc1cc2c(cc1O)C1c3ccc(O)c(O)c3OCC1(O)C2 (configuration not stated)	-65	5	82*	nt	27	8
CCOc1ccccc1Nc1nc(-c2sc(NC(=O)c3cccc(Cl)c3)nc2C)cs1	-49	-16	24	27	71*	-6
CCOc1cccc(/C=N/NC(=S)Nc2ccccc2[N+](=O)[O-])c1O	-26	-4	2	12	-15	2
CCN(CC(O)COc1ccc(OCC(O)CN(CC)C2CCCCC2)cc1)C1CCCCC1 (configuration not stated)	-9	5	-18	12	-1	-2
COc1ccccc1CNC(=O)C1CC(c2ccccc2C(F)(F)F)=NO1 (configuration not stated)	-23	-1	8	nt	-2	nt
Cc1cc(Cl)ccc1OCCCC(=O)NO	-18	12	1	nt	0	0
Cc1nn(Cc2ccc(Cl)cc2)c(C)c1NC(=O)CSc1nc2c(c(C(F)(F)F)n1)CCc1ccccc1-2	42	1	-10	-23	35	0
CC(C)CN1CCC(=O)N([C@H](COc2ccccc2)Cc2ccccc2)CC1	nt	nt	nt	-3	nt	nt
CCn1c(=O)c2cc(C(=O)Nc3ccc(OC)cc3OC)sc2c2ccccc21	-37	-4	-123	-1	45	nt
CCOC(=O)c1c(C)oc2c1c(C(c1cccnc1)N1CCCCC1)c(O)c1ccccc12 (configuration not stated)	60*	-2	98*	19	19	0
Cc1cc(NC(=O)CSc2ccc(F)cc2)no1	-27	-1	15	6	6	-2
Cn1cc(CN2CCN(CC(C)(C)C)C(CCO)C2)c2ccccc21 (configuration not stated)	nt	nt	nt	-16	nt	nt
O=C(/C=C/c1ccc(Br)cc1)N1CCN(c2cccc(C(F)(F)F)c2)CC1	61*	-2	-4	nt	-1	-2
CN(C)/C=N/c1ncn(-c2ncc(C(F)(F)F)cc2Cl)n1	-14	4	9	-5	-19	-1
CCCS(=O)(=O)N1CCN(CC2CC=CCC2)CC1 (configuration not stated)	29	6	16	-12	73*	-1
CC1(c2ccccc2)NC(=O)N(CC(=O)Nc2ccc3c(c2)OCO3)C1=O (configuration not stated)	-9	1	14	nt	-3	-1
O=C(O)CCN1C(=O)/C(=C\c2ccc(-c3nc4ccccc4s3)o2)SC1=S	95*	20	102*	nt	17	25
Cc1cc(F)ccc1NC(=O)c1cccnc1	-12	3	-9	nt	-1	-1
NNC(=O)c1ccc([N+](=O)[O-])c(CS(=O)(=O)c2ccc(Cl)cc2)c1	-25	0	-21	nt	5	-2
CCOc1ccc2nc(NC(=O)C3CCCN(S(=O)(=O)c4cccc5nonc45)C3)sc2c1 (configuration not stated)	59*	-1	45	nt	1	-6
S=C1NC[C@H](Cc2ccccc2)N1CCCCC1CCCCC1	-12	2	4	-11	-3	0
CCCC1(CCC)NC(=O)N(CC(=O)c2cc(C)n(-c3ccc4c(c3)OCO4)c2C)C1=O	51*	1	8	-16	-5	25
SMILES	Mcl1-Bid inh	eIF4E-4G inh	Mcl1 Noxa PPI	Pf gamet viab	14-3-3 Bad inh	Bim-Mcl-1
CN(C1=NC(=O)CS1)c1ccc(O)cc1	97*	-4	-6	4	2	nt
COc1ccc2c(c1)OC1=C(C(=O)CCC1)C2C1=C(O)CCCC1=O (configuration not stated)	-31	-1	6	nt	73*	-2
CC(C)Cn1c(N)c(C(=O)COC(=O)c2ccccc2Cl)c(=O)n(C)c1=O	-9	-2	61*	14	0	0
O=C(O)c1ccccc1-c1ccc(/C=c2\sc3nc4cc(Br)cnc4n3c2=O)o1	78*	23	91*	nt	36	-2
CCN(CC(=O)Nc1c(F)cccc1F)C(=O)COc1ccc2c(C)cc(=O)oc2c1	7	5	-5	16	9	0
Cc1cc(NC(=O)CSc2nc3ccccc3c(=O)n2Cc2ccc(F)cc2)no1	57*	12	-180	15	74*	-1
CCN(CC(=O)Nc1ccc(Cl)c(C(F)(F)F)c1)CC(=O)NC1CCS(=O)(=O)C1 (configuration not stated)	-12	-2	6	6	-1	1
CCCOC(=O)c1ccc(NC(=O)c2cc(=O)[nH]c3ccccc23)cc1	4	-7	-9	23	2	nt
O=c1c2c3c(sc2nc2sc(CN4CCOCC4)cn12)CCCC3	-3	2	-5	8	7	0
Cc1ccc(Nc2nc(Oc3ccc(=O)[nH]n3)nc(N(C)C)n2)cc1	-1	74*	13	8	25	-5
COc1ccc(CNC(=O)c2ccc(-c3ccccc3)cc2)cc1	1	-8	4	nt	9	1
O=C1NC(CCc2ccccc2)C(=O)N1CCOc1cccc(Br)c1 (configuration not stated)	13	0	-3	-5	-9	0
CSc1nc2sc3c(c2c(=O)[nH]1)CCC3	-3	1	17	2	-14	-2
CCN(CC)CCNC(=O)/C(=C/c1cn(C)c2ccccc12)NC(=O)c1ccc(OC)c(OC)c1	95*	1	3	-10	-7	nt
COc1ccc(-c2nn(-c3ccccc3)cc2C(=O)N/N=C/c2ccc([N+](=O)[O-])o2)cc1	21	1	52*	nt	-8	0
CN(C)c1ccc(NC(=O)Nc2csc3ccccc23)cc1	-8	10	57*	-13	6	nt
Cc1ccc(-n2[nH]c(C)c(/C=N/Nc3ccc([N+](=O)[O-])cc3[N+](=O)[O-])c2=O)cc1C	38	18	54*	2	-8	39
CCCNC(=O)c1csc(Nc2cccc3ccccc23)n1	nt	nt	nt	-4	nt	nt
COC(=O)c1cc(OC)c(OC)cc1NC(=O)CSc1ccccc1	1	-3	-8	nt	7	-4
COc1cc(/C=C2\C(=O)ON=C2c2ccc(Cl)cc2)ccc1O	nt	nt	nt	8	nt	nt
S=C(NCc1ccc(Cl)cc1)NC1CCN(Cc2ccccc2)CC1	74*	3	22	-1	-4	-6
COc1cc(/C=C/C(=O)OCC(=O)Nc2ccc(S(N)(=O)=O)cc2)ccc1O	-13	4	-5	8	1	nt
CN(C(=O)c1ccc(-c2nn(C)c(=O)c3ccccc23)cc1)c1ccccc1	-21	-9	-4	-6	-3	-3

Source: PubChem
